Measured values from PubChem BioAssay (NCATS).
“And” between values parts separate entries of the source, which are not always exact repeats. Equal entries are not always repeated. Records with an inconclusive call do not appear. The source made the active and inactive calls. Unless noted, calls come from the whole dose curve; as a rule, active = well fitted curve in the direction sought with a large enough effect; inconclusive = small, poorly fitted or top-dose-only effect, or another doubt; inactive = no such curve, though single readings can be large; an effect the other way counts as inactive or inconclusive.

Columns and labels:
[1] = target: Transient receptor potential cation channel subfamily V member 1 (Homo sapiens) (UniProt Q8NER1); test: HTS Assay for Compounds that Act as Enhancers of the Vanilloid Receptor 1 (AID 488979); note: 0% is about no effect
Procedure, shortened: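 TRPV1 cells loaded with Fluo-8 calcium dye; compound added and Ca2+ signal (ex 480/em 520 nm) followed 3 min, then capsaicin at EC20 added and read 2 more min to detect enhancement.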

[2] = target: Thyrotropin receptor (Homo sapiens) (UniProt P16473); test: qHTS Assay for Antagonists of the Thyroid Stimulating Hormone Receptor (AID 488980); note: series mostly up to about 58 µM; 0% is about no effect
Procedure, shortened: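 TSHR-HEK293 cells; 70 uM RO 20-1724 PDE inhibitor; compound + EC80 TSH (4 nM final); anti-cAMP cryptate antibody/cAMP-d2 in lysis buffer, 30 min RT; HTRF 665/620 nm read.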

[3] = target: D(1A) dopamine receptor (Homo sapiens) (UniProt P21728); test: HTS Assay for Allosteric Agonists of the Human D1 Dopamine Receptor: Primary Screen for Agonists (AID 488981); note: 0% is about no effect
Procedure, shortened: (§1)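 Tetracycline-induced HEK293 Trex D1 cells with forced coupling to calcium, loaded with no-wash calcium dye; kinetic fluorescence read 180 s after compound addition for agonism, then a further 180 s after an EC20 dopamine challenge for potentiation.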

[4] = target: D(1A) dopamine receptor (Homo sapiens) (UniProt P21728); test: HTS Assay for Allosteric Agonists of the Human D1 Dopamine Receptor: Primary Screen for Potentiators (AID 488982); note: 0% is about no effect
Procedure, shortened: as §1

[5] = target: D(1A) dopamine receptor (Homo sapiens) (UniProt P21728); test: HTS Assay for Allosteric Agonists of the Human D1 Dopamine Receptor: Primary Screen for Antagonists (AID 488983);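 note: calcium flux response to an EC80 dopamine challenge measured with no-wash dye; nearly all actives have a fitted effect of over 65% in size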; note: potency is the fitted concentration of half-maximal effect
Procedure, shortened: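 Screening of inducible HEK293 T-REx D1 cells: compound first, EC80 dopamine 180 s later, each phase read kinetically for calcium over 180 s.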

[6] = target: ATP-dependent 6-phosphofructokinase (Trypanosoma brucei brucei) (UniProt O15648); test: qHTS Assay to Find Inhibitors of T. brucei phosphofructokinase: hit validation (AID 492961);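 note: luminescence reports ADP formed as PFK phosphorylates fructose-6-phosphate with ATP; series mostly up to about 51 µM; % is set by controls: 0 for no effect and ±100 for the full control effect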
Procedure, shortened: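 Inhibition of parasite PFK is measured as reduced ADP formation, quantified via luciferase after ATP depletion. Assay used 0.1 mM ATP, 0.5 mM F6P, 1.25 nM enzyme, 45 min incubation.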

[7] = Validation screen for small molecules that induce genotoxicity in human embryonic kidney (HEK293T) cells expressing luciferase-tagged ELG1 (AID 493106); note: potency is the fitted concentration of half-maximal effect
Procedure, shortened: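 Reporter-gene quantitative HTS in HEK293T cells carrying luciferase-tagged ELG1, whose level climbs under genotoxic stress. Compound exposure lasts 16 hr at 37 °C before luciferase detection.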

[8] = Nrf2 qHTS screen for inhibitors: Validation (AID 493153; active = well fitted inhibition curve with a large enough effect in the main read-out, with a control signal flat, not every such curve was filed as active); conditions: Potency: luciferase luminescence; viability change: measured here: cytotoxicity max response
Procedure, shortened: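 Dose-response validation uses reporter A549 cells with firefly luciferase under an antioxidant response element. Compounds stay on cells 18-24 h at 37°C, and luminescence indicates Nrf2-driven transcription.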

[9] = target: ATPase family AAA domain-containing protein 5 (Homo sapiens) (UniProt Q96QE3); test: Validation screen for small molecules that inhibit ELG1-dependent DNA repair in human embryonic kidney (HEK293T) cells expressing luciferase-tagged ELG1 (AID 493107);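 note: cells co-treated with the DNA-damaging agent 5-fluorouridine alongside compound; series mostly up to about 46 µM; % is set by controls: 0 for no effect and ±100 for the full control effect; inhibitors lower the ELG1-luciferase luminescence signal; nearly all actives have a fitted effect of over 70% in size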
Procedure, shortened: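 Quantitative HTS in HEK293T cells carrying luciferase-tagged ELG1, stimulated with 5-fluorouridine alongside compound for 16 hr. Loss of luciferase signal marks inhibition of ELG1 response.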

[10] = target: Thyrotropin-releasing hormone receptor (Homo sapiens) (UniProt P34981); test: qHTS for Small Molecule Agonists and Allosteric Enhancers of Human TRH Receptor: Validation Screen for Agonists (AID 493127;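 active = calcium activation more than 3 SD above the typical response in the agonist read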;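 note: intracellular calcium rise by fluo-8 fluorescence before TRH EC20 addition; 0% is about no effect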); conditions: TRH receptor agonist cell assay; at 2 µM; stronger effect = higher value
Procedure, shortened: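 Gq-coupled calcium mobilization in TRHR cells after compound addition, monitored kinetically with fluo-8 dye on an FDSS reader.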

Transient receptor potential cation channel subfamily V member 1 (Homo sapiens), sequence (Q8NER1 whole entry, looked up): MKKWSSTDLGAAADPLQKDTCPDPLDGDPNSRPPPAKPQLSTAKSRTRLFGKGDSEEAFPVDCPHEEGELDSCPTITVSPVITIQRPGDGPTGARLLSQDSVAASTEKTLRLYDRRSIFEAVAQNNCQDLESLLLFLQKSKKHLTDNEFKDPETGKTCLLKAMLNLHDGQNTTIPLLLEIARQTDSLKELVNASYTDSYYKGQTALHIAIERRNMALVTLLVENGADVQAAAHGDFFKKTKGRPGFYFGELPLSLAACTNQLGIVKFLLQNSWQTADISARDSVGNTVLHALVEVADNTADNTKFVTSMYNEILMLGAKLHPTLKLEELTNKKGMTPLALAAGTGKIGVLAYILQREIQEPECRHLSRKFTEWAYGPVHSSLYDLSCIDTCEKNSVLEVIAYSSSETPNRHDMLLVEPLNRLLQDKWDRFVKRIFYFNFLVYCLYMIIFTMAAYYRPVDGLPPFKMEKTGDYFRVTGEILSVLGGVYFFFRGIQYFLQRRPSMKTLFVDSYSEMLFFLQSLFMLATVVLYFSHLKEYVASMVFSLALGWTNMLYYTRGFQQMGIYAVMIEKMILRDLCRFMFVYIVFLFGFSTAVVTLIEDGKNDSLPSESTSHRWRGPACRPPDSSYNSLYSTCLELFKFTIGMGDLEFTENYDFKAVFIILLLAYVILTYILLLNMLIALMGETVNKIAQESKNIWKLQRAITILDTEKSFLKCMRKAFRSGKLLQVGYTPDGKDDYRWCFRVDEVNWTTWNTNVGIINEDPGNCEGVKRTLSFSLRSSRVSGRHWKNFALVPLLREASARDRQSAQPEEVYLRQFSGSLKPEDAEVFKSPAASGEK
ATP-dependent 6-phosphofructokinase (Trypanosoma brucei brucei), sequence (O15648 whole entry, looked up): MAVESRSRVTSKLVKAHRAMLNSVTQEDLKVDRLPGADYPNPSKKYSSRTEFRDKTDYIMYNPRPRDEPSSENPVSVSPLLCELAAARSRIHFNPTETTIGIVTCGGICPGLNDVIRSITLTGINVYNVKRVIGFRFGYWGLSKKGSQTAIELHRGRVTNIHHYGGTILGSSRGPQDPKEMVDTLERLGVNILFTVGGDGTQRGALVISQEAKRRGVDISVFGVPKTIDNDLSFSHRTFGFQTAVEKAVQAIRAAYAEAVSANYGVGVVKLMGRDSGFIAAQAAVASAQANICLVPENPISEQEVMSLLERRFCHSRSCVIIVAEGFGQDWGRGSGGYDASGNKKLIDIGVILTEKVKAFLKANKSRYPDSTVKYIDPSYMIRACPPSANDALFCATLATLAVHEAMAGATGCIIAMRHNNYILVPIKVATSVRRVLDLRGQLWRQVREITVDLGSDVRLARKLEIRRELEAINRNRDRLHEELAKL
Thyrotropin-releasing hormone receptor (Homo sapiens), sequence (P34981 whole entry, looked up): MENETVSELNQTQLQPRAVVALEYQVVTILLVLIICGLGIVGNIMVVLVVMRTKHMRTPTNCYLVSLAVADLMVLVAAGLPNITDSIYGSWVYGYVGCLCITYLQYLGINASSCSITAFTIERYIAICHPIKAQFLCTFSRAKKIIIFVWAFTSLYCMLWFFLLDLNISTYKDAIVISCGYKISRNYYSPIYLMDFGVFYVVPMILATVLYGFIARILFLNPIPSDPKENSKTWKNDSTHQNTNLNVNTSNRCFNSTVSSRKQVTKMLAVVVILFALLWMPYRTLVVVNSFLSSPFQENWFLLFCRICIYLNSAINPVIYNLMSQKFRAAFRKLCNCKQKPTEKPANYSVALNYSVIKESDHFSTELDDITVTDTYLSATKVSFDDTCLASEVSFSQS
D(1A) dopamine receptor (Homo sapiens), sequence (P21728 whole entry, looked up): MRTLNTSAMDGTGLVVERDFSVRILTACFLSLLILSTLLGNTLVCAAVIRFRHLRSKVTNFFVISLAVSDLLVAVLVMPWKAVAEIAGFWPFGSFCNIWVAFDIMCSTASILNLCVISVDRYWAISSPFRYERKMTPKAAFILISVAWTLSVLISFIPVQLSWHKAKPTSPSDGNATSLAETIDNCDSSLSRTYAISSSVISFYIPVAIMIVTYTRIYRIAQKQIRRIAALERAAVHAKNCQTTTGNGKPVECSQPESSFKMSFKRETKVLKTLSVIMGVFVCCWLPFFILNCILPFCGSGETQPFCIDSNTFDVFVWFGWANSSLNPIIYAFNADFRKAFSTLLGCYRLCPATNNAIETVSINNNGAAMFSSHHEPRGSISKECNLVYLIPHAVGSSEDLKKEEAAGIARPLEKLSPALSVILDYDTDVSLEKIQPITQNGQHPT
ATPase family AAA domain-containing protein 5 (Homo sapiens), sequence (Q96QE3 whole entry, looked up, the tested form may be a part): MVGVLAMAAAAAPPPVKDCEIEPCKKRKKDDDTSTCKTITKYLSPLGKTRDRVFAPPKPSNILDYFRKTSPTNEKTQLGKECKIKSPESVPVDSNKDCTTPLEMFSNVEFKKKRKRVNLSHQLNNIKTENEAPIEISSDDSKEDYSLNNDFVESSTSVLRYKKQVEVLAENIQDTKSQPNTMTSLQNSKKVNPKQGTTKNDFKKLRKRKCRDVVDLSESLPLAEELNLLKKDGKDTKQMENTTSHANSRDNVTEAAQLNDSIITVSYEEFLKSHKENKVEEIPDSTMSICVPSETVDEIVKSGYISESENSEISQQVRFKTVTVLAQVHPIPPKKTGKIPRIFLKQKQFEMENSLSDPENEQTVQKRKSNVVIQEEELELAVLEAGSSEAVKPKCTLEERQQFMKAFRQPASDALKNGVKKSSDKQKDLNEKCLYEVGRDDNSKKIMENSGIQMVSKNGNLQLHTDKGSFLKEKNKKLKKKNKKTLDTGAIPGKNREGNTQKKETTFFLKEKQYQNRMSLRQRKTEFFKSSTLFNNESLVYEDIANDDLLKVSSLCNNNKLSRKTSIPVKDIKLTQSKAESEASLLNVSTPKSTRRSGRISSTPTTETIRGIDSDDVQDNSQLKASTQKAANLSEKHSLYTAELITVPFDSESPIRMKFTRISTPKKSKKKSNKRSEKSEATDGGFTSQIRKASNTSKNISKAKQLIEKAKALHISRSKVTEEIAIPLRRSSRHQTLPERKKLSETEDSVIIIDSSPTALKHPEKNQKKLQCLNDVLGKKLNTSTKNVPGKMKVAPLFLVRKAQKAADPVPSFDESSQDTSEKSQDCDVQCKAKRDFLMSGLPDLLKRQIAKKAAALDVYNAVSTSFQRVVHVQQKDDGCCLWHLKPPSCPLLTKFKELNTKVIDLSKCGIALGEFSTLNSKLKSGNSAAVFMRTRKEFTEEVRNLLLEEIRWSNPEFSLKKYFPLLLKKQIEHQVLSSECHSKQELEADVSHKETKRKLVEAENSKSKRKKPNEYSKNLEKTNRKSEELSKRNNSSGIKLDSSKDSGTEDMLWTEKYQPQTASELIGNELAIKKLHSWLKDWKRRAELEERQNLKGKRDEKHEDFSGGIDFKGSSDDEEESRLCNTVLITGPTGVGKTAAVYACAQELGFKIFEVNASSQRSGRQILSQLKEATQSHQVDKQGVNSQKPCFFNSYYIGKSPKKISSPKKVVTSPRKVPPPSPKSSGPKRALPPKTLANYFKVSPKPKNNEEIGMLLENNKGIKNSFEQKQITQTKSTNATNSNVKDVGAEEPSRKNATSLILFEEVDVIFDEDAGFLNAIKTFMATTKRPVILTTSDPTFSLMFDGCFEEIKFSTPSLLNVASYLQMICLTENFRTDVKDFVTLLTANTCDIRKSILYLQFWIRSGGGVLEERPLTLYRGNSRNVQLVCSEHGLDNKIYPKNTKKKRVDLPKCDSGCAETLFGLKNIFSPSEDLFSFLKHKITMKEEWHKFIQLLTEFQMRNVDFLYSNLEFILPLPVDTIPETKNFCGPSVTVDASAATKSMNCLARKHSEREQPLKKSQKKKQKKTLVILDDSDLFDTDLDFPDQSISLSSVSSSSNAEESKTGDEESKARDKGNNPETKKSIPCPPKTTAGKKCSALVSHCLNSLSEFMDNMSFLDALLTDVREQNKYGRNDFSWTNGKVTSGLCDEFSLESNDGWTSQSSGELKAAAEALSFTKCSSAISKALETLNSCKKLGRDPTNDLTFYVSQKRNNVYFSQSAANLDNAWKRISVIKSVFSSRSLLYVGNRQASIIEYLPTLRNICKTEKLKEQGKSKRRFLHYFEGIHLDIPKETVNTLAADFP
Thyrotropin receptor (Homo sapiens), sequence (P16473 whole entry, looked up): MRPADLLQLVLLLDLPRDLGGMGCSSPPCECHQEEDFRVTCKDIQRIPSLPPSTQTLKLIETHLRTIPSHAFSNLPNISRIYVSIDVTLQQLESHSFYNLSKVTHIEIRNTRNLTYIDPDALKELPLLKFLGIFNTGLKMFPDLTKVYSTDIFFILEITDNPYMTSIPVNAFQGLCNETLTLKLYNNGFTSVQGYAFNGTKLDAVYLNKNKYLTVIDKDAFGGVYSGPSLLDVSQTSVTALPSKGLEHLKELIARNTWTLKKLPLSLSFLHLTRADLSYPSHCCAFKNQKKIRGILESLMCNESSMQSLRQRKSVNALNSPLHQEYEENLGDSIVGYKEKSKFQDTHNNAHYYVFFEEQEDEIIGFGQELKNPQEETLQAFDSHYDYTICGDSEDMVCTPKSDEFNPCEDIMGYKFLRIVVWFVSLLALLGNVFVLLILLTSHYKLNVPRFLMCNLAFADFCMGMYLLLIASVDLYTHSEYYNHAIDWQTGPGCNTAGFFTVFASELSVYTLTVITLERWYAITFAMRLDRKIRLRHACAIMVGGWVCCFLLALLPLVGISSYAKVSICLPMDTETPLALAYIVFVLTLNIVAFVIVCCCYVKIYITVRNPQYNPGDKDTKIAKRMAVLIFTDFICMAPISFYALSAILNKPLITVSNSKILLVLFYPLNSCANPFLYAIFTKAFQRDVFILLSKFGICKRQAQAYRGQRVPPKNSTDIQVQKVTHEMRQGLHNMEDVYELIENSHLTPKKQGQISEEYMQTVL

Cc1oncc1C(=O)Nc1ccc(C(F)(F)F)cc1
0.653%: viability change [8]
active: Potency [7] 2.06 µM
inactive: outcome [1] | outcome [2] | Potency [3] | Potency [4] | Potency [5] | outcome [6] | Potency [8]

Cc1cn[nH]c1
inactive: outcome [1] | outcome [2] | Potency [3] | Potency [4] | Potency [5] | outcome [6] | Potency [7] | Potency [9] | Potency [8]
9.47%: viability change [8]

N[C@@H]1CONC1=O
10.9%: viability change [8]
inactive: outcome [1] | outcome [2] | Potency [3] | Potency [4] | Potency [5] | outcome [6] | Potency [7] | Potency [9] | Potency [8]

Cn1cnc([N+](=O)[O-])c1Sc1ncnc2nc[nH]c12
-10.4%: viability change [8]
inactive: outcome [1] | outcome [2] | Potency [3] | Potency [4] | Potency [5] | Potency [7] | Potency [9] | activation [10] 0.875% | Potency [8]

CCCC(CCC)C(=O)O
2.98%: viability change [8]
inactive: outcome [1] | outcome [2] | Potency [3] | Potency [4] | Potency [5] | outcome [6] | Potency [7] | activation [10] 0.688% | Potency [8]

c1ccc([C@H]2CN3CCSC3=N2)cc1
-0.324%: viability change [8]
inactive: outcome [1] | outcome [2] | Potency [3] | Potency [4] | Potency [5] | Potency [7] | Potency [9] | activation [10] 0.875% | Potency [8]

O=NN(CCCl)C(=O)NCCCl
inactive: outcome [1] | outcome [2] | Potency [3] | Potency [4] | Potency [5] | Potency [7] | Potency [9] | activation [10] 0.438% | Potency [8]
-0.612%: viability change [8]

CCCCNc1cc(C(=O)O)cc(S(N)(=O)=O)c1Oc1ccccc1
10.1%: viability change [8]
inactive: outcome [1] | outcome [2] | Potency [3] | Potency [4] | Potency [5] | outcome [6] | Potency [7] | activation [10] 1.31% | Potency [8]

CC(=O)Oc1ccccc1C(=O)O
inactive: outcome [1] | outcome [2] | Potency [3] | Potency [4] | Potency [5] | outcome [6] | Potency [7] | Potency [9] | Potency [8]
-7.95%: viability change [8]

O=c1n(CCCN2CCN(c3cccc(Cl)c3)CC2)nc2ccccn12
active: Potency [5] 11.2 µM
-3.91%: viability change [8]
inactive: outcome [1] | outcome [2] | Potency [3] | Potency [4] | outcome [6] | Potency [7] | Potency [9] | Potency [8]

NS(=O)(=O)c1cc2c(cc1Cl)NC=NS2(=O)=O
-3.76%: viability change [8]
inactive: outcome [1] | outcome [2] | Potency [3] | Potency [4] | Potency [5] | Potency [7] | Potency [9] | activation [10] 1.12% | Potency [8]

CCC(C)N(C)C(=O)c1cc2ccccc2c(-c2ccccc2Cl)n1 (centres undefined)
inactive: outcome [1] | outcome [2] | Potency [3] | Potency [4] | Potency [5] | Potency [7] | Potency [9] | activation [10] -6.5% | Potency [8]
-9.44%: viability change [8]

CC(C)NCC(O)COc1ccc(COCCOC(C)C)cc1 (centres undefined)
inactive: outcome [1] | outcome [2] | Potency [3] | Potency [4] | Potency [5] | outcome [6] | Potency [7] | activation [10] -0.25% | Potency [8]
3.25%: viability change [8]

C1COC(NC(C2CC2)C2CC2)=N1
inactive: outcome [1] | outcome [2] | Potency [3] | Potency [4] | Potency [5] | Potency [7] | Potency [9] | activation [10] -0.312% | Potency [8]
-3.72%: viability change [8]

Nc1ccc(S(=O)(=O)Nc2ccnn2-c2ccccc2)cc1
inactive: outcome [1] | outcome [2] | Potency [3] | Potency [4] | Potency [5] | outcome [6] | Potency [7] | Potency [9] | activation [10] 1.12% | Potency [8]
-5.45%: viability change [8]

Clc1cccc(Cl)c1NC1=NCCN1
inactive: outcome [1] | outcome [2] | Potency [3] | Potency [4] | Potency [5] | Potency [7] | Potency [9] | Potency [8]
0.846%: viability change [8]

CCn1cc(C(=O)O)c(=O)c2cc(F)c(N3CCNC(C)C3)c(F)c21 (centres undefined)
-3.76%: viability change [8]
inactive: outcome [1] | outcome [2] | Potency [3] | Potency [4] | Potency [5] | Potency [7] | Potency [9] | Potency [8]

N=c1nc(N2CCCCC2)cc(N)n1O
-11.3%: viability change [8]
inactive: outcome [1] | outcome [2] | Potency [3] | Potency [4] | Potency [5] | Potency [7] | Potency [9] | activation [10] 0% | Potency [8]

O=C1CCC(N2C(=O)c3ccccc3C2=O)C(=O)N1 (centres undefined)
-1.75%: viability change [8]
inactive: outcome [1] | outcome [2] | Potency [3] | Potency [4] | Potency [5] | Potency [7] | Potency [9] | activation [10] 0.188% | Potency [8]

O=C1CCc2cc(OCCCCc3nnnn3C3CCCCC3)ccc2N1
inactive: outcome [1] | outcome [2] | Potency [3] | Potency [4] | Potency [5] | Potency [7] | Potency [9] | activation [10] 3.38%

Nc1nc2ccc(OC(F)(F)F)cc2s1
inactive: outcome [1] | outcome [2] | Potency [3] | Potency [4] | Potency [5] | Potency [8]
-4.99%: viability change [8]

CC(C)(C)NCC(O)c1ccc(O)c(CO)c1 (centres undefined)
inactive: outcome [1] | outcome [2] | Potency [3] | Potency [4] | Potency [5] | Potency [7] | Potency [9] | activation [10] 0.188% and 0.75% | Potency [8]
-3.99% and 2.04%: viability change [8]

Cc1[nH]c(=O)c(C#N)cc1-c1ccncc1
inactive: outcome [1] | outcome [2] | Potency [3] | Potency [4] | Potency [5] | outcome [6] | Potency [7] | Potency [9] | activation [10] 0.562% | Potency [8]
-4.04%: viability change [8]
